What was measured:
[1] = tested on: Vero E6 infected with SARS-CoV-2; assay: morphology score (similarity to uninfected cells); higher = more like uninfected cells; conditions: 24 h
[2] = tested on: Vero E6 infected with SARS-CoV-2; assay: SARS-CoV-2 infection rate relative to infected DMSO; higher = more infection, active = 60 or less; conditions: 24 h

| SMILES | morphology score [1] | SARS-CoV-2 infection rate [2] |
| --- | --- | --- |
| COC(=O)[C@@H](N)CCCNC(=N)N[N+](=O)[O-] (10 µM) | 0.125 | 98.5% (inactive) |
| CC[C@H](C)C[C@H](C)CCCCCCCCC(=O)N[C@H]1C[C@@H](O)[C@@H](NCCN)NC(=O)[C@@H]2[C@@H](O)CCN2C(=O)[C@H]([C@H](O)CCN)NC(=O)[C@H]([C@H](O)[C@@H](O)c2ccc(O)cc2)NC(=O)[C@@H]2C[C@@H](O)CN2C(=O)[C@H]([C@@H](C)O)NC1=O [caspofungin] (10 µM) | -0.0128 | 108% (inactive) |
| CC(C)NCC(O)c1ccc([N+](=O)[O-])cc1 (configuration not stated) [nifenalol] (10 µM) | -0.141 | 118% (inactive) |
| NCCCNCCCCNCCCN [spermine] (10 µM) | 0.0211 | 107% (inactive) |
| C=CCc1ccc(O)c(-c2cc(CC=C)ccc2O)c1 [magnolol] (10 µM) | 0.249 | 108% (inactive) |
| Cc1ccc2c(c1)[C@]13CCCC[C@@H]1[C@H](C2)N(C)CC3 [dimemorfan] (10 µM) | 0.368 | 92.5% (inactive) |
| COc1ccc(CN(CCN(C)C)c2ncccn2)cc1 [thonzylamine] (10 µM) | 0.0251 | 110% (inactive) |
| COCCN1CCC(C(=O)NO)(S(=O)(=O)c2ccc(Oc3ccc(OC(F)(F)F)cc3)cc2)CC1 (10 µM) | 0.0474 | 110% (inactive) |
| CCCN(CCc1cccs1)[C@H]1CCc2c(O)cccc2C1 [rotigotine] (10 µM) | -0.0144 | 96.5% (inactive) |
| COc1ccc([C@@H]2CC(=O)c3c(O)cc(O[C@@H]4O[C@H](CO)[C@@H](O)[C@H](O)[C@H]4O[C@@H]4O[C@@H](C)[C@H](O)[C@@H](O)[C@H]4O)cc3O2)cc1O [neohesperidin] (10 µM) | 0.00505 | 112% (inactive) |
| CC1(C)O[C@@H]2C[C@H]3[C@@H]4CCC5=CC(=O)C=C[C@]5(C)[C@@]4(F)[C@@H](O)C[C@]3(C)[C@]2(C(=O)CO)O1 (10 µM) | 0.0142 | 109% (inactive) |
| CC(C)=CCC[C@](C)(O)[C@@H]1CC=C(C)CC1 [levomenol] (10 µM) | -0.0548 | 104% (inactive) |
| CNC(=O)c1cc(Oc2ccc(NC(=O)Nc3cc(C(C)(C)C)nn3-c3ccc4ncccc4c3)c(F)c2)ccn1 [rebastinib] (0.833333 µM) | 0.567 | 106% (inactive) |
| CC(C)(C)c1ccc(S(=O)(=O)Nc2ccc(Cl)cc2C(=O)c2cc[n+]([O-])cc2)cc1 [vercirnon] (10 µM) | 0.0488 | 98.5% (inactive) |
| Cc1cc(SCc2sc(-c3ccc(C(F)(F)F)cc3)nc2C)ccc1OCC(=O)O (10 µM) | 0.0978 | 98.5% (inactive) |
| CNC(=O)Nc1ccc(-c2nc(N3CC4CCC(C3)O4)c3cnn(C4CCC5(CC4)OCCO5)c3n2)cc1 (0.833333 µM) | -0.104 | 100% (inactive) |
| C[C@@H](O[C@H]1OCCN(Cc2n[nH]c(=O)[nH]2)[C@H]1c1ccc(F)cc1)c1cc(C(F)(F)F)cc(C(F)(F)F)c1 [aprepitant] (10 µM) | 0.0718 | 108% (inactive) |
| CC(=O)Oc1ccc(C(c2ccc(OC(C)=O)cc2)c2ccccn2)cc1 [bisacodyl] (10 µM) | 0.261 | 85.5% (inactive) |
| O=C1[C@@H]2[C@H]3CC[C@H](C3)[C@@H]2C(=O)N1C[C@@H]1CCCC[C@H]1CN1CCN(c2nsc3ccccc23)CC1 [lurasidone] (10 µM) | 0.0507 | 96.5% (inactive) |
| COc1ccccc1C(=O)Nc1cccc(NC(=O)c2cccc(C)c2)c1 (10 µM) | 0.257 | 96.5% (inactive) |
| CN1CCN(CCc2ccc(Cl)c(Cl)c2)CC1 (10 µM) | 0.156 | 94% (inactive) |

| SMILES | morphology score [1] | SARS-CoV-2 infection rate [2] |
| --- | --- | --- |
| Nc1cc(C(F)(F)F)c(-c2nc(N3CCOCC3)nc(N3CCOCC3)n2)cn1 (10 µM) | 0.0308 | 114% (inactive) |
| Cn1ncnc1COc1nn2c(-c3cc(F)ccc3F)nnc2cc1C(C)(C)C (10 µM) | 0.166 | 96.5% (inactive) |
| O=C1c2cccc(O)c2C(=O)c2c(O)cccc21 [dantron] (10 µM) | -0.0545 | 103% (inactive) |
| O=C(NCc1ccccc1)OCCO [buramate] (10 µM) | 0.237 | 84.5% (inactive) |
| N#Cc1cn([C@@H]2O[C@H](CO)[C@@H](O)[C@H]2O)c2ncnc(N)c12 [toyocamycin] (0.833333 µM) | -0.0555 | 104% (inactive) |
| CCn1cnc2c(Nc3cccc(Cl)c3)nc(N[C@@H]3CCCC[C@@H]3N)nc21 (0.833333 µM) | -0.35 | 114% (inactive) |
| [O-][n+]1cccc(CO)c1 [mepiroxol] (10 µM) | -0.0187 | 109% (inactive) |
| COc1nc(N)nc2c1ncn2[C@@H]1O[C@H](CO)[C@@H](O)[C@@H]1O [nelarabine] (10 µM) | -0.0124 | 109% (inactive) |
| O=c1c(O)c(-c2ccc(O)c(O)c2)oc2cc(O)cc(O)c12 [quercetin] (10 µM) | 0.0809 | 102% (inactive) |
| COc1ccccc1OC(=O)c1ccccc1OC(C)=O [guacetisal] (10 µM) | 0.0562 | 101% (inactive) |
| CO[C@H]1CC=C2CCN3CCC4=C(CC(=O)OC4)[C@]23C1 (10 µM) | 0.059 | 106% (inactive) |
| CC(C)c1nc(N(C)S(C)(=O)=O)nc(-c2ccc(F)cc2)c1/C=C/[C@@H](O)C[C@@H](O)CC(=O)O [rosuvastatin] (0.833333 µM) | 0.322 | 99% (inactive) |
| Nc1ccc(S(=O)(=O)c2ccc(N)cc2)cc1 [dapsone] (10 µM) | -0.179 | 99.5% (inactive) |
| NCC(O)(CS(=O)(=O)O)c1ccc(Cl)cc1 (configuration not stated) [2-hydroxysaclofen] (10 µM) | 0.266 | 84.5% (inactive) |
| C=C[C@]1(C)C[C@@H](OC(=O)CSC(C)(C)CNC(=O)[C@H](N)C(C)C)[C@]2(C)[C@H](C)CC[C@]3(CCC(=O)[C@H]32)[C@@H](C)[C@@H]1O [valnemulin] (10 µM) | 0.0538 | 116% (inactive) |
| N[C@@]1(C(=O)O)CC[C@H]2[C@H](C(=O)O)[C@H]21 [eglumetad] (10 µM) | -0.0541 | 114% (inactive) |
| NS(=O)(=O)C#Cc1ccccc1 [pifithrin-mu] (0.833333 µM) | 0.168 | 92% (inactive) |
| Fc1ccc2nc(CCC#Cc3ccccn3)cn2c1 [dipraglurant] (10 µM) | 0.0385 | 103% (inactive) |
| CC(C)(C#N)c1cc(Cn2cncn2)cc(C(C)(C)C#N)c1 [anastrozole] (10 µM) | -0.0389 | 109% (inactive) |
| O=C(Nc1nc2cccc(-c3ccc(CN4CCS(=O)(=O)CC4)cc3)n2n1)C1CC1 [filgotinib] (10 µM) | 0.154 | 97% (inactive) |
| O=C1c2c(O)cc(O)cc2O[C@H](c2cc(O)c(O)c(O)c2)[C@H]1O [dihydromyricetin] (10 µM) | -0.0984 | 108% (inactive) |

| SMILES | morphology score [1] | SARS-CoV-2 infection rate [2] |
| --- | --- | --- |
| CCCN[C@@H]1CCc2c(OC)cccc2[C@@H]1C (10 µM) | 0.0456 | 100% (inactive) |
| c1cc2c(c(N3CCNCC3)c1)OCCO2 [eltoprazine] (10 µM) | 0.0367 | 94.5% (inactive) |
| Brc1ccc(NC2C3CC4CC(C3)CC2C4)cc1 (configuration not stated) [bromantan] (10 µM) | -0.111 | 99.5% (inactive) |
| Oc1c(Br)cc(Br)c2cccnc12 [broxyquinoline] (10 µM) | 0.015 | 104% (inactive) |
| Nc1c(CC(=O)O)cccc1C(=O)c1ccccc1 [amfenac] (10 µM) | 0.0516 | 104% (inactive) |
| Cc1c(N)cccc1Cn1ccc(OCCc2cccs2)cc1=O (10 µM) | 0.0738 | 102% (inactive) |
| CCn1c(=O)[nH]c2ccccc21 (10 µM) | 0.182 | 92.5% (inactive) |
| CCCC(C)C1(CC)C(=O)NC(=O)NC1=O (configuration not stated) [pentobarbital] (10 µM) | 0.0334 | 100% (inactive) |
| C=C1CC[C@@]2(O)[C@H]3Cc4ccc(O)c5c4[C@@]2(CCN3CC2CC2)[C@H]1O5 [nalmefene] (10 µM) | -0.0409 | 112% (inactive) |
| COc1ccc(/C=C/C(=O)/C=C(O)/C=C/c2ccc(OC)c(OC)c2)cc1OC (10 µM) | 0.335 | 80.5% (inactive) |
| COc1ccccc1OCC(O)COC(N)=O (configuration not stated) [methocarbamol] (10 µM) | 0.0924 | 100% (inactive) |
| Cc1cccc(C)c1NC1=NCCCS1 [xylazine] (10 µM) | 0.241 | 108% (inactive) |
| O=C(NCCCN1CCCCCC1)C(c1ccccc1)C1CCCCC1 (configuration not stated) (10 µM) | 0.404 | 75.5% (inactive) |
| CC(C(=O)O)c1ccc2c(c1)Cc1cccnc1O2 (configuration not stated) [pranoprofen] (10 µM) | -0.152 | 122% (inactive) |
| CCCCN1CCC(CCC(=O)c2cc(Cl)c(N)cc2OC)CC1 (10 µM) | 0.237 | 95% (inactive) |
| Cc1ccccc1C(=O)Nc1ccc(C(=O)N2CCCC(N(C)C)c3ccccc32)cc1 (configuration not stated) [mozavaptan] (0.833333 µM) | 0.0205 | 117% (inactive) |
| C=C1c2cccc(O)c2C(=O)C2=C(O)[C@]3(O)C(=O)C(C(N)=O)=C(O)[C@@H](N(C)C)[C@@H]3[C@@H](O)[C@H]12 [methacycline] (0.833333 µM) | 0.0945 | 103% (inactive) |
| O=C(N[C@@H]1CC[C@@H](c2cccc(F)c2F)CN(CC(F)(F)F)C1=O)N1CCC(n2c(=O)[nH]c3ncccc32)CC1 [telcagepant] (10 µM) | 0.0561 | 102% (inactive) |
| CC(C)(C)[C@H]1CC[C@H](CC2=C(O)C(=O)c3ccccc3C2=O)CC1 [buparvaquone] (0.833333 µM) | 0.0418 | 94% (inactive) |

Reference: the supplement of paper PMC13380429
